High-throughput results as filed in PubChem.
Hits are enriched below; roughly 5.4% of the tested compounds scored in any of these assays.
SKKanGAS inh: inhibitors of SKKanGAS S. pyogenes growth in kanamycin (SK-promoter or general growth effect); BacTiter-Glo, 6 h; inhibition, % at 7.5 µM; 300,000 tested, 1.3% active;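 active means mean replicate score, as percent of positive control median, at least 50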;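 further: strain carries kanamycin resistance gene driven by streptokinase promoter and grows in 40 µg/ml kanamycin; loss of luminescence reflects streptokinase promoter inhibition or plain growth inhibition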
Beta apoptosis: blocks beta cell apoptosis. 300,000 tested, 0.8% active. INS-1E cytokine-induced death, ATP luminescence, 48 h; percent of positive-control rescue, neutral wells zero. AID 435005. protection from apoptosis, % (concentration not given with the values);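 active means Every replicate reaches about 75%, or at least half do and their mean reaches it too, limit read from the data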;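 further: higher means more ATP so stronger rescue from cytokine killing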
Calb FLC: affects C. albicans growth with fluconazole. C. albicans CaCi-2 (fluconazole-resistant clinical isolate) + fluconazole, Alamar Blue growth, 48 h. growth inhibition, % (concentration not given with the values). 300,000 tested, 0.57% active;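 active means growth inhibition above about 58% in most replicates, limit read from the data, passing the limit was not always enough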;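 further: all wells also contain fluconazole at 8 µg/ml as a sub-toxic cotreatment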
CSC inhib: blocks cancer stem cells. cancer stem cell-like cells viability, luminescence. inhibition, % at 7.5 µM. 300,000 tested, 1.1% active; in the data active means inhibition above about 75%; tested in HMLE shEcad cells
Mdm2 MdmX PPI: inhibitors of human Mdm2/MdmX interaction; inhibition, % at 8 µM; 330,000 tested, 3% active; SaOS-2 split-luciferase Mdm2/MdmX complementation, luminescence; O15151+Q00987;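 active means inhibition of at least 50% at 8 µM in the primary screen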
MPTP inh: blocks calcium-induced mitochondrial swelling | isolated mouse mitochondria, Ca2+ swelling absorbance, 30 min | inhibition, % at 10 µM | 360,000 tested, 1.4% active;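 active means inhibition of 50% or more, scaled per plate between neutral and stimulator controls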
MPTP counter: Rhodamine 123 counter-screen of mitochondrial pore hits; shares compounds with MPTP inh; isolated mitochondria, membrane potential, Rhodamine 123 fluorescence; inhibition, % at 10 µM; 5,000 tested, 78% active; AID 624504; in the data active means inhibition above about 22%
MPTP swell DR: MPTP inhibition, dose response swelling confirmation; shares compounds with MPTP inh; isolated mitochondria swelling, absorbance; IC50, µM; 780 tested, 58% active; in the data active means IC50 below about 20 µM
MPTP cs DR: active in counter-screen for permeability transition pore inhibitors | shares compounds with MPTP inh | isolated mitochondria counterscreen, fluorescence read-out | IC50, µM | 780 tested, 49% active; in the data active means IC50 below about 80 µM
Of the large screens only hits and unclear results are named; the others gave an inactive call (follow-up assays come after a bar, where shown).

CCC1CCc2sc(C(=O)NC3CCN(Cc4ccccc4)CC3)cc2C1 (configuration not stated)	MPTP inh 76.5 | MPTP counter inactive | MPTP swell DR 11.1 | MPTP cs DR 26.8
Cc1ccc(C(=O)Nc2ccc(Cc3ccncc3)cc2)cc1[N+](=O)[O-]	MPTP inh 99.1 | MPTP counter 64.2
COc1cccc(/C=C/c2nc3c(cnn3-c3ccccc3)c(=O)[nH]2)c1	none
N#C/C(=C\c1cn(Cc2ccccc2)c2ccccc12)C(=O)NCc1ccco1	none
COC(=O)C1=C(N)OC2=C(C(=O)CCC2)C1c1ccccc1OC (configuration not stated)	none
O=C(Nc1nc(-c2ccccn2)cs1)c1ccc(Br)s1	Beta apoptosis 85, Calb FLC 93, CSC inhib 97, MPTP inh 54 | MPTP counter inactive
Cc1csc(NS(=O)(=O)c2ccc(Cl)cc2)n1	none
c1coc(Cn2c(-c3ccco3)nc3ccccc32)c1	MPTP inh 51 | MPTP counter inactive
COc1ccc2nc(/N=C(\N)NC(=O)C(C)(C)C)nc(C)c2c1	none
CCOC(=O)c1sc(NC(=O)CCN2CCN(C)CC2)c(C(=O)OCC)c1C	MPTP inh 68.8 | MPTP counter inactive | MPTP swell DR 12.6 | MPTP cs DR inactive
COC(=O)CSc1nc(N)c2c3c(sc2n1)CCCC3	none
O=C(COc1ccccc1)N/N=C/c1ccc([N+](=O)[O-])o1	none
Cc1ccccc1N(C(=O)c1csnn1)C(C(=O)NC1CCCCC1)c1ccncc1 (configuration not stated)	none
C[n+]1ccc(/C=N/Nc2nc(Cl)c(C#N)c(Cl)c2Cl)cc1	SKKanGAS inh 91, MPTP inh 103 (no result: Beta apoptosis) | MPTP counter 76
CC(C)(C)c1ccc(OCCCNC2CCCC2)cc1	none
O=C(O)c1ccccc1-c1nc(-c2ccccc2)c(-c2ccccc2)[nH]1	none
CCN(CC(=O)Nc1ccc(NC(C)=O)cc1)C(=O)/C=C/c1c(C)nn(-c2ccc(F)cc2)c1Cl	none (no result: SKKanGAS inh, Beta apoptosis, Calb FLC, CSC inhib)
Cc1nc(S/C(C(=O)O)=C2/C(=O)Nc3ccccc32)n[nH]1	none
CCCCOc1ccc(C(=O)Nc2ccc(N3CCN(C)CC3)cc2)cc1	MPTP inh 89.5 (no result: CSC inhib) | MPTP counter inactive | MPTP swell DR inactive | MPTP cs DR inactive
CC(=O)c1ccc(NC(=S)NC(C)c2ccc(Cl)cc2Cl)cc1 (configuration not stated)	Beta apoptosis inconclusive, MPTP inh 95.3 | MPTP counter 68.8
N#Cc1c(C(F)(F)F)cc(=O)n2c1[nH]c1ccccc12	MPTP inh 92 | MPTP counter 94
Cc1csc(N=Nc2ccc(N(C)C)cc2)[n+]1[O-]	MPTP inh 67.7 (no result: SKKanGAS inh, Beta apoptosis, Calb FLC, CSC inhib, Mdm2 MdmX PPI) | MPTP counter inactive | MPTP swell DR inactive | MPTP cs DR inactive
CCc1ccc(NC(=O)c2ccc(F)c(S(=O)(=O)N(CC)c3ccccc3)c2)cc1	MPTP inh 62 (no result: Beta apoptosis, CSC inhib) | MPTP counter 76
C#CCOCCOCCOCCNc1nc(N2CCN(C(=O)[C@H]([C@@H](C)CC)n3cc([C@@H](N)CC(C)C)nn3)CC2)nc(N2CCN(C(=O)[C@H](CCCCN)n3cc([C@@H](N)C(C)CC)nn3)CC2)n1 (some centres not stated)	MPTP inh 76.0 | MPTP counter inactive | MPTP swell DR 2.42 | MPTP cs DR inactive
CCN(CC)c1ccc(N=Cc2ccc(N(CC)CC)cc2O)cc1	Calb FLC 78, MPTP inh 77 | MPTP counter inactive
CN1CCN(C(=O)c2ccc3c(c2)NC(=O)/C(=C/c2ccccc2)S3)CC1	none
COc1ccc(-c2noc(CCC(=O)NCCCN3CCN(c4ccccc4F)CC3)n2)cc1	MPTP inh 54.8 | MPTP counter inactive | MPTP swell DR 8.84 | MPTP cs DR 20.4
COCCNC(=O)/C(C#N)=C/c1ccc(O)c([N+](=O)[O-])c1	none
Cc1[nH]c2ccccc2c1C1=CC(=O)C=CC1=O	MPTP inh 52.1 (no result: SKKanGAS inh, Beta apoptosis, Calb FLC, CSC inhib, Mdm2 MdmX PPI) | MPTP counter inactive
C#CCOCCOCCOCCNc1nc(N2CCN(C(=O)[C@H](CCCCN)n3cc([C@@H](N)C(C)CC)nn3)CC2)nc(N2CCN(C(=O)[C@H](CCCCN)n3cc([C@@H](N)CO)nn3)CC2)n1 (some centres not stated)	none (no result: MPTP inh)
Cc1cccc(C)c1NC(=O)C[N+](C)(C)CC(O)COc1cccc2ccccc12 (configuration not stated)	MPTP inh 81.1 | MPTP counter inactive | MPTP swell DR 3.27 | MPTP cs DR 50.5
O=C(O)c1cccc(Nc2nc3ccccc3nc2NS(=O)(=O)c2ccccc2)c1	none (no result: SKKanGAS inh, Calb FLC)
CON/C=C(\C=Nc1ccccc1)c1ncc(C(F)(F)F)cc1Cl	none
Cn1cnnc1SCC(=O)Nc1ccccc1Oc1ccccc1	none
O=C(CSc1cccc[n+]1[O-])N1CCCCCC1	none
CCOC(=O)c1c(NC(=O)C[n+]2ccccc2)sc2c1CCCC2	none
CCc1cc(C(=O)Cc2ccc(F)cc2)c(O)cc1O	MPTP inh 67.8 | MPTP counter 68.4
COc1ccc(NC(=O)Nc2ccc(F)c(Cl)c2)cc1	MPTP inh 87 | MPTP counter 85
NS(=O)(=O)c1ccc(NCc2cc(Cl)ccc2OCc2ccccc2F)cc1	SKKanGAS inh inconclusive
O=C(O)c1ccc(Nc2nc3ccccc3nc2NS(=O)(=O)c2ccc(F)cc2)cc1	MPTP inh 75 | MPTP counter 70
Cc1cc(C(=O)CSc2nnc(-c3cccs3)o2)c(C)n1-c1ccccc1	MPTP inh 51.5 | MPTP counter 45.4
CC(C)c1ccc(S(=O)(=O)c2n[nH]n3c2nc(=O)c2ccccc23)cc1	MPTP inh 57.6 | MPTP counter 60.4
CCc1ccc(Nc2n[n+](-c3ccccc3)c(-c3cccc(C)c3)s2)cc1	none (no result: SKKanGAS inh, Calb FLC)
